The sample as a whole holds a higher share of hits than the screen did.
Pf Dd2 inh = blocks in vitro growth of P. falciparum Dd2; P. falciparum Dd2 growth, SYBR Green, 72 h; Potency, µM (top dose mostly 28.9 µM), for inactives: at the highest dose activity, negative = inhibition, most hits filed as inhibitors; actives 4.3% (n = 120,000); AID 1347417; active means well fitted inhibition curve with a large enough effect;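 further: plate controls were DMSO vehicle for no effect and reference drug for full effect; nearly all actives have a fitted effect of over 65% in size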
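Readout: SYBR Green fluorescence, 485 nm excitation, 535 nm emission, after ~16 h lysis at 37C. Before that, Dd2-infected red cells (2.5% hematocrit) grew 72 h with compound, 29 uM top final concentration.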
Active calls of the source: *; [ ] = another dose, or the depositor's remark. Potency means the concentration at half of the fitted maximal effect.

For c1ccc(-n2cc(CN3CCN(c4nc5ccccc5o4)CC3)nn2)cc1 the results were Pf Dd2 inh -14%.
`COc1ccc(-c2noc([C@@H]3Cc4nc[nH]c4CN3Cc3cccs3)n2)cc1` gave Pf Dd2 inh inactive.
CC1CCN(C(=O)Cn2c(=O)n(CC3CCC(C(=O)NC(C)C)CC3)c(=O)c3sccc32)CC1 (stereo not drawn) was read as Pf Dd2 inh -13%.
For CNC(=O)[C@@H]1C[C@H](Oc2cccnc2)CN1C(=O)c1nccc2ccccc12 the results were Pf Dd2 inh 4%.
O=C(/C=C/c1ccco1)Nc1ccc(F)cc1 was read as Pf Dd2 inh -14%.
COc1cccc(CN2CC[C@H]3COC(=O)N3c3ccc(OC)cc3C2)c1 was read as Pf Dd2 inh 11%[44.1 µM].
`NCCO[C@H]1C[C@@H](O)C12CCN(Cc1ccc(OC(F)F)cc1)CC2` gave Pf Dd2 inh -2%.
For COc1ccc(-n2nc(C3CCN(Cc4cccnc4)CC3)[nH]c2=O)cc1 the results were Pf Dd2 inh -13%.
For O=C1Nc2ccc(-c3ccccc3F)cc2C(=O)N2C[C@@H](NS(=O)(=O)c3ccc(F)cc3)C[C@@H]12 the results were Pf Dd2 inh inactive.
For CCN(CC)c1cc(CCC(=O)NCCN2CCCCCC2)ccn1 the results were Pf Dd2 inh 3.5µM*.
Screening COc1cccc(-c2ccccc2NC(=O)C2CCN(Cc3cc(F)ccc3F)CC2)c1 returned Pf Dd2 inh -15%.
`O=C(NCC1(c2ccccc2F)CCCC1)[C@H]1CCC[C@@H](O)C1` gave Pf Dd2 inh -12%.
Screening Cn1cc(CN2C[C@@H]3C[C@H](C2)c2ccc(NC(=O)c4cccs4)c(=O)n2C3)c2ccccc21 returned Pf Dd2 inh 7.9µM*.
Screening Cn1nccc1CN1CCn2c(nnc2C2CCCNC2)C1 (stereo not drawn) returned Pf Dd2 inh -6%[44.1 µM].
`CN1CC(=O)N(c2ccccc2F)Cc2c(NCCc3ccc(Cl)cc3)ncnc21` gave Pf Dd2 inh inactive.
Screening COc1ccc(CN2C[C@@H]3C(=O)N(CCCN4CCCC4=O)C(=O)[C@@H]3C2)cc1OC returned Pf Dd2 inh inactive.
CC(C)CC(=O)N1CCCC(c2nc(-c3cccnc3)no2)CCNC(=O)CC1 (stereo not drawn) was read as Pf Dd2 inh -10%.
`CS(=O)(=O)N1CCC(OC2CCN(C(=O)NC3CCCC3)CC2)CC1` gave Pf Dd2 inh -7%.
`CCC1Oc2ccc(NC(=O)c3ccc(C#N)cc3)cc2CN(Cc2ccccc2F)C1=O` (stereo not drawn) gave Pf Dd2 inh -16%.
O=C(C[C@@H]1C[C@H]2O[C@H](CNCc3ccncc3F)[C@@H](O)[C@H]2O1)N1CCOCC1 was read as Pf Dd2 inh -2%[44.1 µM].
`Cc1ccccc1Cn1cc(-c2ccncc2)cc1C(=O)O` gave Pf Dd2 inh inactive.
For O=C(Nc1ccc(-c2cc(C(F)(F)F)nn2-c2ccccc2)cc1)c1cccc(F)c1 the results were Pf Dd2 inh 11µM*.
O=C(c1ccco1)N1CCC(c2n[nH]c(=O)n2-c2ccccc2)CC1 was read as Pf Dd2 inh 4%.
Screening O=C(CCc1cc(=O)[nH]o1)N[C@H](c1ccccn1)C1CC(O)C1 (stereo partly drawn) returned Pf Dd2 inh -9%.
COCCn1c(C)cnc1CCNS(=O)(=O)c1ccccc1 was read as Pf Dd2 inh inactive.
For CCOC(=O)c1ccc(NC(=O)Cn2nc(SC)c(S(=O)(=O)c3ccc(Cl)cc3)c2N)cc1 the results were Pf Dd2 inh 11µM*.
`O=C(C1CCCC1)N1CC2(CCCN(Cc3c[nH]c4ccccc34)C2)Cc2ccccc21` (stereo not drawn) gave Pf Dd2 inh 7.1µM*.
Screening COc1cccc(N2C(=O)NC(=NC3CCCC3)C23CCN(CC2CCCCC2)C3)c1 (stereo not drawn) returned Pf Dd2 inh 10µM*.
For COc1ccc(Nc2cc(C)c3cc(NC(=O)COc4cccc(C)c4)ccc3n2)cc1 the results were Pf Dd2 inh 4µM*.
For O=C(Nc1sc2c(c1C(=O)Nc1ccc(Cl)cc1)CCCC2)c1cccs1 the results were Pf Dd2 inh 5%.
For CCOCCCNC(=O)N1CCOc2ccc(CN3CCc4ccccc4C3)cc2C1 the results were Pf Dd2 inh -5%.
For COc1ccc(C(=O)NC2CCN(c3cc(-c4ccc(Cl)cc4)[nH]n3)C2)c(OC)c1 (stereo not drawn) the results were Pf Dd2 inh 5µM*.
For CCOC(=O)c1ccc(NC(=O)CSc2nc3c(c(=O)[nH]2)CN(Cc2ccccc2)CC3)cc1 the results were Pf Dd2 inh -10%.
For CCOc1ccc(CN2CCN(c3ncnc4sc5c(c34)CC(C)CC5)CC2)cc1 (stereo not drawn) the results were Pf Dd2 inh 25%.
`CCOc1ccc(-n2c(SCC(=O)NCC3CCCO3)nc3c([nH]c4ccccc43)c2=O)cc1` (stereo not drawn) gave Pf Dd2 inh 1%.
`Cc1ccc(NC(=O)N2CCC(CCN)CC2)cc1` gave Pf Dd2 inh -10%.
Screening O=C(NCc1cccc(Cl)c1)C1CCN(C(=O)c2ncn3c2COC(c2ccccc2)C3)CC1 (stereo not drawn) returned Pf Dd2 inh inactive.
`CCCc1cc(C(=O)N(C)CCOc2ccccc2CC)n(C)n1` gave Pf Dd2 inh -25%.
Screening COc1ccc(OCc2nc(C)c(CCO)c(=O)n2CC(=O)Nc2cccc(C)c2C)cc1 returned Pf Dd2 inh 2%.
`Cc1ccc(Cl)cc1NC(c1ccc(F)cc1)c1nnc(-c2ccccc2)o1` (stereo not drawn) gave Pf Dd2 inh 13µM*.
`Cc1cccc(N2CCN(C(=O)c3ccc4c(c3)N(C)C3CCCCCN3C4=O)CC2)c1` (stereo not drawn) gave Pf Dd2 inh 8.9µM*.
`COc1ccccc1CNC(=O)C1CCN(Cc2nc(-c3ccc(OC)c(OC)c3)oc2C)CC1` gave Pf Dd2 inh -7%.
`O=C(Nc1ccc(O)c(-c2nc3ccccc3o2)c1)c1cccs1` gave Pf Dd2 inh 36%.
Screening Cc1cccc(OC[C@H]2C[C@@H](NCc3c(C)noc3C)[C@H](O)[C@@H]2O)n1 returned Pf Dd2 inh -26%[44.1 µM].
Cc1[nH]ncc1CNC(=O)C1(Cc2ccccc2)CCCCC(=O)N1 (stereo not drawn) was read as Pf Dd2 inh -13%.
Screening CC(C)(C)CC(=O)N1CCC2(CC1)N(c1ccccc1)C(=O)CS2(=O)=O returned Pf Dd2 inh -13%.
COc1ccc(C(=O)Nc2noc3ccccc23)cc1 was read as Pf Dd2 inh 6%.
CCOC(=O)c1c(NC(=O)COc2ccc(Br)cc2)sc2c1CCCC2 was read as Pf Dd2 inh 20%.
For O=C(O)c1cccc(C2CCCN(C(=O)CCCn3ccnc3)C2)c1 (stereo not drawn) the results were Pf Dd2 inh -22%.
For COC(=O)CNC(=O)N1CCCN(S(C)(=O)=O)C(c2ccccc2)CC(=O)NCC1 (stereo not drawn) the results were Pf Dd2 inh 0%.
`CCOc1ccc(NC(=O)Cn2nc3n(c2=O)CCCCC3)cc1` gave Pf Dd2 inh 27%.
For O=C(Cc1c(F)cccc1Cl)Nc1ccc2ncnc(N3CCCC3)c2c1 the results were Pf Dd2 inh -20%.
`COC(=O)c1ccc2nc(C[C@@H]3C[C@@H](C(C)C)[C@H](CNC(=O)C4CCCCC4)C=C3C)[nH]c2c1` gave Pf Dd2 inh 11µM*.
`O=C(c1cccc(Cl)c1)N1CCc2nc(-c3ccccc3)nc(-c3ccc(Cl)cc3)c2C1` gave Pf Dd2 inh -21%.
`COc1ccc2nc(C[C@@H]3C[C@@H](C(C)C)[C@H](CN4C(=O)C(C)=C(C)C4=O)C=C3C)[nH]c2c1` gave Pf Dd2 inh inactive.
